Results published in PubChem BioAssay AID651820 (National Center for Advancing Translational Sciences (NCATS), 2012).
About 12,000 (3.5%) of roughly 340,000 compounds were called active. Not shown: some 18% with an inconclusive outcome. This excerpt belongs to a sample that is enriched for actives. A number with no mark means an inactive call. The call rests on the fitted dose curve; in most records, active means well fitted inhibition curve with a large enough effect; inconclusive means small, poorly fitted or top-dose-only effect, or another doubt; inactive means no such curve, though single readings can be large or run the other way.
On the % scale 0 is the no-effect control and ±100 the full control effect.

Test: qHTS Assay for Inhibitors of Hepatitis C Virus (HCV)
Conditions: Huh7.5.1 HCVcc-Cre infection, luciferase reporter, 44 h; series mostly up to 41.8 µM; activity change, negative = inhibition: at the top concentration
From the text: Hepatitis C virus (HCV) infects about 200 million people in the world. Many infected people progress to chronic liver disease including cirrhosis with a risk of developing liver cancer. To date, there is no effective vaccine for hepatitis C. Current therapy based on interferon is only effective in about half of the patients and is associated with significant adverse effects. The fraction of people with HCV who can complete a successful treatment is estimated to be no more than 10 percent. Recent development of direct-acting antivirals against HCV, such as protease and polymerase inhibitors, is promising but still requires combination with peginterferon and ribavirin for maximal efficacy. In addition, these agents are associated with high rate of resistance and many have significant side effects. Due to the lack of a culture system for infectious HCV, the search for new HCV drugs has been greatly hampered. […] High-throughput screening (HTS) with an infectious HCV system would cover the complete spectrum of potentially druggable targets in all stages of HCV lifecycle, and would have more biological relevance than other cell-based assays. Moreover, targeting several key processes in the viral life cycle may not only increase antiviral efficacy; more importantly, it may also reduce the capacity of the virus to develop resistance to the compound. The goal of this project is to identify novel HCV inhibitors as new therapies for hepatitis C, using a highly sensitive and specific assay platform which is based on a HCV infectious cell culture system established in the laboratory and adapted for high-throughput HCV drug screen. NIH Chemical Genomics Center [NCGC] NIH Molecular Libraries Probe Centers Network [MLPCN] MLPCN Grant: MH095511 Assay Submitter (PI): Jake Liang, NIDDK
The assay will start with plating 1,000 cells/well in 3 µL volume and culture for 4 h. Then 23 nL of compounds from the library collection will be added to each well, followed by adding 2.5 µL of HCVcc-Cre virus (~ 0.5 moi) and further cultured for 44 h before the luciferase assay. A volume of 4.5 µL luciferase substrates will be added to each well and the plates will be incubated at room temperature for 15 min. and then read for 15 sec. for the luciferase activity
In the case of `CC(C#N)OC(=O)c1cccnc1SCC(=O)Nc1ccc2c(c1)OCO2` (stereo not given), the “activity change, negative = inhibition” value is reported as -12.6%.
With `CCNC(=O)N1c2ccccc2Sc2ccccc21` the “activity change, negative = inhibition” value was -20.7%.
In the case of `Cn1c(=O)cc(SCC(=O)N2CCN(C(=O)c3ccco3)CC2)c2ccccc21`, the “activity change, negative = inhibition” value is reported as -1.57%.
For `CCC1Nc2ncnc(N3CCN(c4ccccc4)CC3)c2N(Cc2ccc(Cl)cc2)C1=O` (stereo not given), the “activity change, negative = inhibition” value was -52.3%.
With `CCCCN(CC)C(=O)c1ccc2c(c1)OCO2` the “activity change, negative = inhibition” value was 7.22%.
With `O=C(O)C(=Cc1ccccc1[N+](=O)[O-])c1ccccc1` the “activity change, negative = inhibition” value was 5.61%.
With `Cc1ccc2nc(-c3ccc(NC(=O)c4cccnc4)cc3)oc2c1` the Potency was 10 µM (active).
With `CC1CCCCN1CCCNC(=O)Cn1ncc2c([nH]c3ccccc32)c1=O` (stereo not given) the “activity change, negative = inhibition” value was 12.5%.
In the case of `O=C1CCCCC1Sc1ccc(Cl)cc1[N+](=O)[O-]` (stereo not given), the “activity change, negative = inhibition” value is reported as 11.8%.
In the case of `O=C1C=C(NS(=O)(=O)c2ccccc2)C(=O)c2ccccc21`, the “activity change, negative = inhibition” value is reported as -5.95%.
For `CCCn1c(C)cc(-c2csc(NC(=O)CCc3nc4ccccc4c(=O)[nH]3)n2)c1C`, the activity change, negative = inhibition was -6.01% [at 8.37 µM].
In the case of `O=C(NCCS(=O)(=O)NCc1ccc(Cl)cc1)c1ccccc1`, the activity change, negative = inhibition is reported as 6.73% [at 8.37 µM].
For `O=C(O)C(CCc1ccccn1)c1ccccc1` (stereo not given), the “activity change, negative = inhibition” value was 2.66%.
With `COc1cccc(C=CC(=O)C=CC=Cc2ccccc2)c1` the “activity change, negative = inhibition” value was 0.583%.
In the case of `CC(C)(C)OC(=O)N(Cc1ccccc1)Cc1ccc(OCc2cccc(NC(=O)c3ccccc3)c2)cc1`, the activity change, negative = inhibition is reported as -4.99% [at 8.37 µM].
In the case of `CC(C(=O)Nc1ccc(S(=O)(=O)N2CCCC2)cc1)N(C)Cc1ccc(F)cc1` (stereo not given), the “activity change, negative = inhibition” value is reported as -4.33%.
For `CNCC[C@H](Oc1ccc(C(F)(F)F)cc1)c1ccccc1`, the Potency was 3.98 µM (active).
In the case of `COCCOC(=O)c1[nH]c2c(c1C)C(=O)CC(c1ccc(OC)cc1)C2` (stereo not given), the “activity change, negative = inhibition” value is reported as -18.2%.
In the case of `CC(OC(=O)CCCOc1ccccc1)C(=O)Nc1ccc(Cl)cn1` (stereo not given), the “activity change, negative = inhibition” value is reported as 18.5%.
In the case of `CC1(C)NC(=O)N(CC(=O)N2CCN(S(=O)(=O)c3ccccc3F)CC2)C1=O`, the “activity change, negative = inhibition” value is reported as 18.4%.
In the case of `CCOC(=O)c1ccccc1NC(=O)COC(=O)C(Cc1c[nH]c2ccccc12)NC(C)=O` (stereo not given), the “activity change, negative = inhibition” value is reported as 17%.
With `COc1cc(/C=C/C(=O)OCC(=O)NC2CC2)cc(OC)c1OC` the “activity change, negative = inhibition” value was -13.3%.
Work on `CN(C)C(=O)CCc1ccc2c3c([nH]c2c1)[C@]1(CCC2CCCC2)[C@@H](C(=O)N2CCOCC2)C[C@H](CC(=O)NCc2ccco2)C(=O)N1CC3` yielded an activity change, negative = inhibition of 11% [at 8.37 µM].
For `Cc1nn(-c2ccccc2)c(C)c1C(=O)OCC(=O)NC(=O)NC1CCCCC1`, the “activity change, negative = inhibition” value was -6.4%.
With `COC(=O)c1c(-c2ccsc2)oc2ccc(-c3cc(OC)c(OC)c(OC)c3)cc12` the Potency was 12.6 µM (active).
With `Cc1cccc(NC(=O)c2ccc(COc3ccccc3[N+](=O)[O-])o2)n1` the Potency was 25.1 µM (active).
With `Cc1ccc(OCC(=O)Nc2ccc(N3CCN(C(=O)c4ccco4)CC3)cc2)c(C)c1` the Potency was 7.08 µM (active).
For `Cc1ccccc1-n1nnc2c(=O)oc3ccccc3c21`, the Potency was 35.5 µM (active).
With `Cc1ccc(-c2csc(NC(=O)c3cnccn3)n2)cc1C` the “activity change, negative = inhibition” value was 15.7%.
With `Cc1csc(NC(=O)Nc2ccccc2[N+](=O)[O-])n1` the “activity change, negative = inhibition” value was -16.5%.
With `CN(c1cccc(NC(=O)Nc2ccc(Cl)cc2)c1)S(C)(=O)=O` the Potency was 10 µM (active).
In the case of `CN(CC(=O)Nc1ccc(Cl)c(C(F)(F)F)c1)C(=O)CCC(=O)c1ccccc1`, the Potency is reported as 11.2 µM (active).
In the case of `O=C(Cc1ccc(NC(=O)C2CCCN(C(=O)CCc3ccccc3)C2)cc1)Nc1ccc(C(=O)N2CCOCC2)cc1` (stereo not given), the activity change, negative = inhibition is reported as -13.7% [at 8.37 µM].
`COc1cccc(NC(=O)CN(C)C(=O)CSC(=S)N2CCCC2)c1` gave an activity change, negative = inhibition of 7.26% [at 8.37 µM].
With `Cn1c(=O)c2c(nc(Br)n2CCSc2nc3ccccc3o2)n(C)c1=O` the “activity change, negative = inhibition” value was -24%.
In the case of `O=C(CCc1nc2sc3c(c2c(=O)[nH]1)CCCC3)NCC(=O)Nc1ccccc1Br`, the “activity change, negative = inhibition” value is reported as 16.5%.
For `CC(C)(C)n1ncc2c(=O)n(Cc3ccc(Cl)cc3)cnc21`, the Potency was 11.2 µM (active).
In the case of `COc1ccccc1OCCNC(=O)c1cc([N+](=O)[O-])cc([N+](=O)[O-])c1`, the “activity change, negative = inhibition” value is reported as 10.3%.
With `CCCn1c(C(=O)c2ccccc2OC)nc2ccccc21` the “activity change, negative = inhibition” value was -3.79%.
For `Cc1ccccc1OCC(=O)Nc1ccc2c(c1)ncn2C`, the “activity change, negative = inhibition” value was -14.5%.
With `Nc1ncnc2c1ncn2[C@@H]1O[C@H](CNCc2cccn2-c2nccs2)[C@@H](O)[C@H]1O` the “activity change, negative = inhibition” value was 7.72%.
With `CCCCC/C=C/C1=CC(=O)C[C@H](c2ccc(Cl)cc2)C1` the “activity change, negative = inhibition” value was -4.66%.
With `NC(=O)c1ccsc1NC(=O)COC(=O)COc1ccc(C=O)cc1` the “activity change, negative = inhibition” value was -1.1%.
In the case of `COc1ccc(OC)c(NC(=O)c2ccc3c(c2)C(=O)N(c2ccc(OC(C)=O)cc2)C3=O)c1`, the “activity change, negative = inhibition” value is reported as 10.5%.
In the case of `CCOC(=O)c1ccccc1C(=O)N1CCOCCOCCOCC1`, the “activity change, negative = inhibition” value is reported as 6.73%.
